Results published in PubChem BioAssay AID2284386 (EPA ToxCast).
The source made the active and inactive calls. Rule for the calls: active = hit-call score of the fitted dose curve at least 0.9, where 1 is the maximum; inactive = score below 0.9.

molecular target: Peroxisome proliferator-activated receptor gamma (Homo sapiens) (UniProt P37231); experiment: ERF_FR_NR_COA_hPPARG: Eurofins (ERF) Nuclear Receptor (NR) Functional Coactivator Assay for human Peroxisome Proliferator-activated Receptor gamma (PPARg) Agonism, conducted at France lab site
Sequence (P37231 whole entry, looked up): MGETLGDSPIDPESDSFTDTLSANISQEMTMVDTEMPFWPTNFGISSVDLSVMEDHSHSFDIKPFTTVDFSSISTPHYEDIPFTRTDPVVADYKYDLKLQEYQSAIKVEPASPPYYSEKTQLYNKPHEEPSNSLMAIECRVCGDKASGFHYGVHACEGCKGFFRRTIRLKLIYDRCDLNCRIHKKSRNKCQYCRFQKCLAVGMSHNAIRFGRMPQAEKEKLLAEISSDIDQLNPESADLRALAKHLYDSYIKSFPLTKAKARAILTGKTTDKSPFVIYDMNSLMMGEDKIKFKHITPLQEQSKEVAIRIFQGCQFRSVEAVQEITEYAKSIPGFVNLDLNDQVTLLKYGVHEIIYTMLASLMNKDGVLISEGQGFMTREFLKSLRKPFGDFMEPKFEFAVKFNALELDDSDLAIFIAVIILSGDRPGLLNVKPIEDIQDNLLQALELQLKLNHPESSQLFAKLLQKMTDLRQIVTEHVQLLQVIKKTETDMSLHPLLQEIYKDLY
Description: ERF_FR_NR_COA_hPPARG is a biochemical, single-readout assay that uses extracted gene-proteins in a cell-free assay. Measurements were taken 2 hours after chemical dosing in a 384-well plate. See PPARgamma Human NHR Functional Agonist Coactivator Assay, Cerep.ERF_FR_NR_COA_hPPARG is an assay component calculated from the ERF_FR_NR_COA_hPPARG assay. It is designed to measure FRET using a type of binding reporter as detected by fluorescence intensity of Rosiglitazone with fluorimetry technology.Data from the assay component ERF_FR_NR_COA_hPPARG was analyzed at the assay endpoint, ERF_FR_NR_COA_hPPARG, in the positive analysis fitting direction relative to DMSO as the negative control and baseline of activity. Using a type of binding reporter, gain-of-signal activity can be used to understand changes in binding as they relate to gene PPARG. To generalize the intended target to other relatable targets, this assay endpoint is annotated to the nuclear receptor intended target family, where the subfamily is non-steroidal.
Test compound and/or vehicle is incubated with the 2 nM receptors and coactivator peptide for 180 minutes at room temperature. Determination of the amount of complex formed is read spectrofluorimetrically (excitation: 337 nm, emission: 520/490 nm). Test compound-induced increase fluorescence by 50 percent or more (>/=50%) relative to 1 uM GW1929 response indicates possible PPARgamma receptor agonist activity. Test compound-induced inhibition of 5 nM GW1929-induced fluorescence response by 50 percent or more (>/=50%) indicates receptor antagonist activity.

outcome, inactive:
O=C(CC(=O)C(F)(F)C(F)(F)C(F)(F)F)c1cccs1
NC(=O)c1nc(-c2cccc(-c3cc(F)ccc3OCC(F)(F)C(F)(F)F)c2)n[nH]1
O=C(O)CCC(F)(F)C(F)(F)C(F)(F)F
